What was measured:
Assay in all cases: PBM binding z-score (relative to random genomic background probes); higher = stronger binding; sequences stand for … in GC…GCGATTGACAGCGTAGAATGAAGG
[1] = test system: FXR:RXRa (NR concentration 270 nM, RXRa partner concentration 90 nM)
Outline: (§1)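 Binding z-scores were set against random background probes. The data came from custom Agilent 4×180K protein-binding microarrays carrying double-stranded probes with 34-nt variable regions, incubated 1 h with ligand-free nuclear receptor dimers. Partner-specific antibodies detected binding, and scanned fluorescence was regression-normalized.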

[2] = test system: LXRa:RXRa (NR concentration 270 nM, RXRa partner concentration 90 nM)
Outline: as §1

[3] = test system: LXRa homodimer (NR concentration 270 nM)
Outline: as §1

[4] = test system: LXRb:RXRa (NR concentration 270 nM, RXRa partner concentration 90 nM)
Outline: as §1

[5] = test system: LXRb homodimer (NR concentration 270 nM)
Outline: as §1

[6] = test system: PPARa:RXRa (NR concentration 270 nM, RXRa partner concentration 90 nM)
Outline: as §1

[7] = test system: PPARg:RXRa (NR concentration 180 nM, RXRa partner concentration 90 nM)
Outline: as §1

[8] = test system: PPARg:RXRa 270nM:90nM, anti-RXR (NR concentration 270 nM, RXRa partner concentration 90 nM)
Outline: as §1

[9] = test system: PPARg:RXRa 30nM:10nM, anti-RXR (NR concentration 30 nM, RXRa partner concentration 10 nM)
Outline: as §1

[10] = test system: PPARg:RXRa 90nM:30nM, anti-RXR (NR concentration 90 nM, RXRa partner concentration 30 nM)
Outline: as §1

[11] = test system: PPARg:RXRa DBDmut IVT, anti-RXR (DBD mutation: RXRa K156A/R161A, NR concentration 270 nM, RXRa partner concentration 90 nM)
Outline: as §1

[12] = test system: PPARg:RXRa IVT, anti-PPARg (NR concentration 270 nM, RXRa partner concentration 90 nM)
Outline: as §1

[13] = test system: PPARg DBDmut:RXRa IVT, anti-PPARg (DBD mutation: PPARg1 K132A/R137A, NR concentration 270 nM, RXRa partner concentration 90 nM)
Outline: as §1

[14] = test system: PPARg DBDmut IVT, anti-PPARg (DBD mutation: PPARg1 K132A/R137A, NR concentration 270 nM)
Outline: as §1

[15] = test system: PPARg homodimer (NR concentration 180 nM)
Outline: as §1

[16] = test system: PXR:RXRa (NR concentration 270 nM, RXRa partner concentration 90 nM)
Outline: as §1

[17] = test system: PXR homodimer (NR concentration 270 nM)
Outline: as §1

[18] = test system: RARa:RXR (NR concentration 270 nM, RXRa partner concentration 90 nM)
Outline: as §1

[19] = test system: RARa homodimer (NR concentration 270 nM)
Outline: as §1

[20] = test system: RARb:RXRa (NR concentration 270 nM, RXRa partner concentration 90 nM)
Outline: as §1

Sequence | PBM binding z-score [1] | PBM binding z-score [2] | PBM binding z-score [3] | PBM binding z-score [4] | PBM binding z-score [5] | PBM binding z-score [6] | PBM binding z-score [7] | PBM binding z-score [8] | PBM binding z-score [9] | PBM binding z-score [10] | PBM binding z-score [11] | PBM binding z-score [12] | PBM binding z-score [13] | PBM binding z-score [14] | PBM binding z-score [15] | PBM binding z-score [16] | PBM binding z-score [17] | PBM binding z-score [18] | PBM binding z-score [19] | PBM binding z-score [20]
ATTGAAAGGTCGACGAGGTGAGTATACACCGTTT | 4.73 | 3.32 | 0.465 | 2.94 | 0.545 | 4.55 | 3.33 | 3.53 | 1.38 | 2.5 | 0.761 | 2.3 | 1.58 | 1.35 | 1.78 | 3.19 | 0.959 | 3.86 | 0.685 | 4.05
TCTTGTAGATCAAGCAGGTTAATAAAGCCTGAGT | 0.189 | 0.118 | -0.263 | 0.262 | -0.449 | 0.639 | -0.267 | 0.922 | 2.43 | 1.6 | 1.48 | 0.498 | -0.163 | 0.466 | 0.27 | 0.447 | 0.326 | 0.406 | 0.125 | -0.0389
TCGATTAGTTGAAGGGCAACCGACGAGTCCGTTT | 0.259 | 0.194 | -0.152 | 0.106 | -0.503 | 0.295 | -0.114 | 1.19 | 2.74 | 1.85 | 1.72 | 0.195 | 0.000817 | 0.136 | -0.0561 | 0.157 | 0.0884 | 0.128 | 0.353 | 1.2
CCTGCTAGGTCAATGTTCAGCTAAAGCAGCTCGC | 3.04 | 2.39 | -0.0143 | 1.52 | 0.516 | 3 | 2.51 | 3.63 | 0.934 | 2.93 | 4.27 | 3.55 | -0.21 | -0.461 | 1.39 | 0.795 | -0.474 | 1.54 | -0.305 | 3.8
AGTCAAGGTTCATCTAGGTAACGTAAGATATGCT | 5.36 | 4.13 | 1.89 | 2.57 | 0.451 | 3.64 | 3.69 | 3.68 | 1.41 | 2.98 | 1.12 | 3.01 | 1.11 | 1.06 | 1.29 | 2.48 | 1.61 | 2.88 | 0.372 | 2.99
TCTATTAGTAGATTAGGGCAACCGAAACAGCGGA | 0.325 | 0.084 | -0.337 | 0.176 | 0.298 | 0.659 | 0.254 | 1.64 | 3.45 | 2.5 | 2.26 | 1.17 | 0.69 | 0.0955 | 0.0523 | 0.229 | 0.0465 | 0.245 | 0.073 | 0.344
AATATAGGGTCATCGTAGGCCAGAGTACGCACAG | 7.57 | 6.66 | 2.71 | 5 | 1.56 | 6.26 | 7.29 | 6.57 | 3.61 | 5.37 | 4.87 | 5.42 | 1.96 | 1.99 | 2.4 | 4.98 | 0.973 | 5.35 | 1.7 | 4.58
AGAACGAGGGCACGCTGAGTTCATAGCAGAGTAG | 2.2 | 3.15 | 1.02 | 1.45 | -0.593 | 3.12 | 2.52 | 2.43 | 0.373 | 1.47 | 3.84 | 3.89 | 0.826 | -0.0454 | 1.16 | 5.94 | 10.4 | 2.94 | -0.449 | 3.2
CCAGACAGGTGAGAAGGTAACTCACCCTCGATTA | -0.00684 | 0.259 | -0.0683 | 0.491 | -0.394 | 1.09 | 0.731 | 0.509 | -0.0353 | -0.0765 | 0.889 | 0.707 | -0.339 | -0.245 | 0.968 | 0.325 | 0.219 | 0.748 | 0.925 | 0.764
CCTATTAGTTGACCATAAGGGCCACCGAAGCTCG | 0.118 | 0.041 | 0.365 | 0.0156 | 0.659 | 0.169 | 0.368 | 0.219 | 0.231 | 0.304 | 0.171 | 0.5 | 0.477 | 0.579 | 1.36 | -0.0446 | 0.497 | 0.206 | 1.88 | 1.02
CCGACCGGGGCAAAGGTTACCATACTCAGTACGA | 2.32 | 2.1 | 0.433 | 2.47 | -1.02 | 4.89 | 8.71 | 7.68 | 6.28 | 7.92 | 0.771 | 3.62 | -1.08 | -1.57 | 1.59 | 2.84 | -0.256 | 4.81 | -0.0897 | 2.66
TCTGCTAGGTCAGTTGATCAGCTAACGAGCTGCC | 0.721 | 0.672 | -0.553 | 0.169 | -0.0241 | 0.983 | 0.167 | 1.28 | 1.07 | 1.27 | 2.51 | 2.27 | 0.428 | -0.296 | -0.547 | 0.199 | -0.78 | 0.424 | -1.32 | 3
TCTAGTTGGTCACGGAGGTCACCCACGACGGGTA | 3.16 | 3.23 | 2.36 | 2.91 | 0.635 | 3.67 | 3.23 | 4.07 | 3.3 | 3.64 | 2.32 | 4.17 | 1.19 | 1.25 | 3.92 | 4.61 | 1.6 | 4.66 | 1.42 | 3.89
TCTAGCAGGCCCGAGGGTCACTCAAGAGGTACGG | 0.726 | 0.983 | -0.649 | 1.04 | -1.35 | 1.96 | 0.501 | 1.33 | 1.57 | 1.42 | 0.262 | -0.284 | -0.445 | -0.801 | 0.169 | 1.35 | -0.577 | 2.07 | -0.992 | 1.94
